The text below walks through data of the supplement of paper PMC10849652.

The full data set covers some 7,900 targets. This sample favours those with a hit. About 0.6% of all pairs of compound and target were hits.

UniProt Q9UNM6, sequence (Q9UNM6 whole entry, looked up): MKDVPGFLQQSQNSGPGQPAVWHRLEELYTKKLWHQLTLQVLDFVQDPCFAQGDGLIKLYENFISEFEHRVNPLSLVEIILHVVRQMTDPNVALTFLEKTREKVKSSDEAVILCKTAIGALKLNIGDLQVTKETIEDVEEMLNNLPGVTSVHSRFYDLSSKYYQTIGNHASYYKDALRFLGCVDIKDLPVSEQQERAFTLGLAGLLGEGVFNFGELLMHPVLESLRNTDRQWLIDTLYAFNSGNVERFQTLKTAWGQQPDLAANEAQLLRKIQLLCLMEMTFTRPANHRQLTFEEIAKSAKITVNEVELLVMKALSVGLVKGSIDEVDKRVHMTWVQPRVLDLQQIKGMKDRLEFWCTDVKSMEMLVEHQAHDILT
UniProt Q9NR12, sequence (Q9NR12 whole entry, looked up): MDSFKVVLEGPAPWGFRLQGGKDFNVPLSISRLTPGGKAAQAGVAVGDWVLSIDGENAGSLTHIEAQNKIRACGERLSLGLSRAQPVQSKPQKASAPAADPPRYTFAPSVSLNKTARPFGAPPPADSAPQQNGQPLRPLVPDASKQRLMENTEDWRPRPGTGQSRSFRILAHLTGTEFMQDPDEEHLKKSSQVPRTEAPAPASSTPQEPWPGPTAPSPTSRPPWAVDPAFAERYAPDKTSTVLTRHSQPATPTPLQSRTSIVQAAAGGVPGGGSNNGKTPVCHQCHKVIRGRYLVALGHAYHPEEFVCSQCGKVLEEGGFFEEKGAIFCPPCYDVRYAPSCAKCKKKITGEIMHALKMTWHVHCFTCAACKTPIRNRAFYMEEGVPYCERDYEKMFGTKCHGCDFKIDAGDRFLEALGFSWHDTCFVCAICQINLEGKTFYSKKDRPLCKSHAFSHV
UniProt Q5VTL8, sequence (Q5VTL8 whole entry, looked up): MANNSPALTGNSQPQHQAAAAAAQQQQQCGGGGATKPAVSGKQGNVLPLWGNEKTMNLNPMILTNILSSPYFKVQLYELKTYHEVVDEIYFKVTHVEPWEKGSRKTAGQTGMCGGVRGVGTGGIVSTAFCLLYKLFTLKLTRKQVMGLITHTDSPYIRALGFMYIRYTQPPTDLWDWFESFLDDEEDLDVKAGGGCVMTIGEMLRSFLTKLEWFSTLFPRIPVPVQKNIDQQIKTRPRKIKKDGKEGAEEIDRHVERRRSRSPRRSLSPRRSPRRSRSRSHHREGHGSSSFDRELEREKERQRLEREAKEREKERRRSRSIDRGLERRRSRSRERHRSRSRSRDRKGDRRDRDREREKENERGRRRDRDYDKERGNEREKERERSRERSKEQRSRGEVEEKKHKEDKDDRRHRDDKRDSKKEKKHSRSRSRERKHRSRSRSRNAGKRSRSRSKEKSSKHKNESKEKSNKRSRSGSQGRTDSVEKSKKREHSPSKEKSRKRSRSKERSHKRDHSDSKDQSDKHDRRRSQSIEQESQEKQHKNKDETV
UniProt P62191, sequence (P62191 whole entry, looked up): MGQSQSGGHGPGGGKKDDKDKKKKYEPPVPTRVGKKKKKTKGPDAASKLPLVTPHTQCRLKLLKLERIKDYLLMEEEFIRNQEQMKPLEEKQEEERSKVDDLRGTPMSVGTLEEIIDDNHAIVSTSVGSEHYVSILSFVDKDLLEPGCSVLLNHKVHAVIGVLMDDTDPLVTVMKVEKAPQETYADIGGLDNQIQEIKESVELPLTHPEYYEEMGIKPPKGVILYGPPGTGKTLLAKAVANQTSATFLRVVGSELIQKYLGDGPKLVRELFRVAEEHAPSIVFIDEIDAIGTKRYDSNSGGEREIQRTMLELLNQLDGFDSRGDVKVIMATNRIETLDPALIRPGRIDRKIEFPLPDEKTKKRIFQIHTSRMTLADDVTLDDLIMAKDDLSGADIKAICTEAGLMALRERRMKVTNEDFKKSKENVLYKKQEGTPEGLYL
UniProt Q9NW08, sequence (Q9NW08 whole entry, looked up): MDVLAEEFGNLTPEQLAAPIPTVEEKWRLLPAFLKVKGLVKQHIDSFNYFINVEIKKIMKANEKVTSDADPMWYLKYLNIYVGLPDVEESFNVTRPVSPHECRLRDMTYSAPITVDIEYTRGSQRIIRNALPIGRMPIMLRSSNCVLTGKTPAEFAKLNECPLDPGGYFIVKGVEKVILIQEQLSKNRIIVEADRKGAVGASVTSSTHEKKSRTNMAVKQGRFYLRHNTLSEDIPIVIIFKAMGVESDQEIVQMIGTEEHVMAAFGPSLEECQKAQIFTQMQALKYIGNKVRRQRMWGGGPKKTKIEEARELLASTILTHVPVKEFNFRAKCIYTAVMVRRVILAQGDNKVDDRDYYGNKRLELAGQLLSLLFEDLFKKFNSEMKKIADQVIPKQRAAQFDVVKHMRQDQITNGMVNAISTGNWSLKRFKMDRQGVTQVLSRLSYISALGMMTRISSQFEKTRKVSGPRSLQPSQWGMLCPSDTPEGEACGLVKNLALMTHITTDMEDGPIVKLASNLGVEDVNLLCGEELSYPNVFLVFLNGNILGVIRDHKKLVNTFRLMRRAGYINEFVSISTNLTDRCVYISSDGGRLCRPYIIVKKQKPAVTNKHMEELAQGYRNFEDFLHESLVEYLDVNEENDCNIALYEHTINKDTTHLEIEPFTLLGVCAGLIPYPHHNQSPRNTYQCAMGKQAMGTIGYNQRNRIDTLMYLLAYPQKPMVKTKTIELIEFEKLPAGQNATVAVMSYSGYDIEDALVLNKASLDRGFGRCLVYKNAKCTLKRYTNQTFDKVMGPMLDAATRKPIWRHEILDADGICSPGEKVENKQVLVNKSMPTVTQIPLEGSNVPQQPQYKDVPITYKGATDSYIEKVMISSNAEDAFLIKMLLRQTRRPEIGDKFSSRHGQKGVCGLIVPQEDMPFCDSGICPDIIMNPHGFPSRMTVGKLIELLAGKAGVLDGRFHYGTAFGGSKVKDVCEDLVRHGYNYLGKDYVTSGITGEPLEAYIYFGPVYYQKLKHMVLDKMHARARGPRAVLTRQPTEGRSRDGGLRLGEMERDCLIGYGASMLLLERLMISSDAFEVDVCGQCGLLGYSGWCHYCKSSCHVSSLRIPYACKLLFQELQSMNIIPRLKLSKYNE
UniProt Q6P4A8, sequence (Q6P4A8 whole entry, looked up): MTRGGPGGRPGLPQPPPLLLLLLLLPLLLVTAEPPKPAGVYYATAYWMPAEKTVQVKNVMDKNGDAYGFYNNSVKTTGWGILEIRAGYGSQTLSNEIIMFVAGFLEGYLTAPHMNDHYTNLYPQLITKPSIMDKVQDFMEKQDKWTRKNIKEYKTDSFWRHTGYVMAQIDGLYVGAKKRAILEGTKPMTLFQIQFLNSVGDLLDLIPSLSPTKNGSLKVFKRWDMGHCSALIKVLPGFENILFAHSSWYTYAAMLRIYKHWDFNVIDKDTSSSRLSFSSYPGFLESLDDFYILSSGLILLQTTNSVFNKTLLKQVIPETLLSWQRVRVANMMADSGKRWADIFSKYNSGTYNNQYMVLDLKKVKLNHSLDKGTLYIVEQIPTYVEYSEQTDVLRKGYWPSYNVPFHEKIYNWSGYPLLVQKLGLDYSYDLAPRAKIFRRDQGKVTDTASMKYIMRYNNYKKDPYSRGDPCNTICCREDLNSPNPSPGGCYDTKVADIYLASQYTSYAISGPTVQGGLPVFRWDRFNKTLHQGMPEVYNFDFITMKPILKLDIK
UniProt Q8N4L2, sequence (Q8N4L2 whole entry, looked up): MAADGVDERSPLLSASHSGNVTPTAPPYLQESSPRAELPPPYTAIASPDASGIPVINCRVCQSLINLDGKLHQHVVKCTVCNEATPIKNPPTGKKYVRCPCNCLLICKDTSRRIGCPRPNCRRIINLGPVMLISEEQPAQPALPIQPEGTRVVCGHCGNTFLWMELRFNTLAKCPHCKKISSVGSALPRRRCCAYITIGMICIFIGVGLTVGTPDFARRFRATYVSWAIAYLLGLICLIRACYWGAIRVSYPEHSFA
UniProt P28072, sequence (P28072 whole entry, looked up): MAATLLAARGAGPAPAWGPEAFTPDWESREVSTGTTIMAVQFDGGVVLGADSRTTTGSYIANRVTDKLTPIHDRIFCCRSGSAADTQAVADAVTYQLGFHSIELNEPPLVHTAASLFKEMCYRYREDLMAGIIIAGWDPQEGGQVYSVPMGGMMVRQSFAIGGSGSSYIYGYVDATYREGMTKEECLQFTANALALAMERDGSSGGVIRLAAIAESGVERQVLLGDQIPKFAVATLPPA
UniProt Q16512, sequence (Q16512 whole entry, looked up): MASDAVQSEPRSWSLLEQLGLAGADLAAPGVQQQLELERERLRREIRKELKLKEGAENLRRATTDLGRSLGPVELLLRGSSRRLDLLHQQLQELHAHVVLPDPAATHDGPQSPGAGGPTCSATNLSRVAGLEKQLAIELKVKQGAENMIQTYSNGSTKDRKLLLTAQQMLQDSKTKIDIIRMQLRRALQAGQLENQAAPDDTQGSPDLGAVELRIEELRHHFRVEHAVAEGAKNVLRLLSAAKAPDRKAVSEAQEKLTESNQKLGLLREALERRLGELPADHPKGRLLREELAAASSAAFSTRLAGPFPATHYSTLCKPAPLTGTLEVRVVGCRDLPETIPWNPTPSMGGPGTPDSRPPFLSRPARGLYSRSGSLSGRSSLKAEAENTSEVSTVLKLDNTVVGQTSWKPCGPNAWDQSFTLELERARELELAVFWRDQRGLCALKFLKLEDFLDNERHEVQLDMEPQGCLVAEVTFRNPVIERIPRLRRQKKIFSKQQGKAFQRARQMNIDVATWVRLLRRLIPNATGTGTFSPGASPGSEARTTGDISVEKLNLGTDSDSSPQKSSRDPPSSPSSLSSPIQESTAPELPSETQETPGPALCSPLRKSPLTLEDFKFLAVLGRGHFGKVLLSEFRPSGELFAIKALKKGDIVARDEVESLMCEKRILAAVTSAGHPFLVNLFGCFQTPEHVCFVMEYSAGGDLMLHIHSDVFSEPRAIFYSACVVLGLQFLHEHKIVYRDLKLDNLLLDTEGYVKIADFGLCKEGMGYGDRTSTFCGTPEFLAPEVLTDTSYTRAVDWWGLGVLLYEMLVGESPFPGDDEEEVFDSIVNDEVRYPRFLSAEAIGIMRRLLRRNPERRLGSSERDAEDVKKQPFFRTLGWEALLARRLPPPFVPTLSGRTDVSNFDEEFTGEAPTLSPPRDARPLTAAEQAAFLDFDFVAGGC

Compound in the first experiment: CC1=C(C=C(C=C1)NC(=O)C2=CC(=CC=C2)N(C)C)NC(=O)C3=CC=C(C=C3)O
Nature of the experiment: log2 fold change, soluble protein after heating vs DMSO (PISA); higher = thermal stabilisation; K562 cells, 10 uM, 30 min; active = over 0.2 and 3.5 SD of the protein, either way, in both replicates (recomputed). Put shortly: (§1)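 Soluble protein was defined as the supernatant after 21,000xg for 90 min. It came from K562 cells at 2×10^6 cells/mL given 10 μM compound for 30 min, heated in aliquots for 3 min across 48°C-58°C, pooled, and extracted in PBS with 0.5% NP-40 at 4°C, and was quantified by TMTpro 16plex LC-MS/MS with equalised channel sums. Thermal stability against control samples, from duplicates, is reported as log2 fold change.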
On to PSMC2 (UniProt P35998), for which the log2 fold change was 0.02 (inactive).
The same measure, in the same setting: under PSMB6 (UniProt P28072) stands 0.306 (inactive); under PRKD2 isoform 3 (UniProt Q9BZL6), -0.26 (inactive).
Consider QKI (UniProt Q96PU8), for which the log2 fold change was -0.037 (inactive).
Still for that read-out and setting: under PKN1 isoform 2 (UniProt Q16512) stands 0.002 (inactive).
On the same count and under the same terms, with PRPF38B (UniProt Q5VTL8) the figure was 0.001 (inactive); with PTPN12 (UniProt Q05209), -0.071 (inactive); with PDCD6 (UniProt O75340), 0.039 (inactive).
In the case of PPOX (UniProt P50336), the log2 fold change is -0.014 (inactive).
In the case of POP1 (UniProt Q99575), the log2 fold change is -0.001 (inactive).
Same read-out and setting: under PIKFYVE (UniProt Q9Y2I7) stands -0.02 (inactive).
For PPP1R35 (UniProt Q8TAP8), the log2 fold change is 0.065 (inactive).
On the same count and under the same terms, with PSMB4 (UniProt P28070) the figure was 0.02 (inactive); with PLIN2 (UniProt Q99541), 0.018 (inactive).
On the same count and under the same terms, with PCNT (UniProt O95613) the figure was 0.068 (inactive); with PSMD13 (UniProt Q9UNM6), 0.034 (inactive); with PEA15 isoform 2 (UniProt Q15121), -0.039 (inactive).
The same measure, in the same setting: under PARG (UniProt Q86W56) stands -0.064 (inactive); under PDLIM7 (UniProt Q9NR12), -0.029 (inactive).
Consider PEX13 (UniProt Q92968), for which the log2 fold change is -0.101 (inactive).
Still for that read-out and setting: with PRKCD (UniProt Q05655) the figure was -0.025 (inactive); with PSMC5 (UniProt P62195), 0.011 (inactive).
Same read-out and setting: with PCBP1 (UniProt Q15365) the figure was -0.037 (inactive).
Still for that read-out and setting: under POLR3B (UniProt Q9NW08) stands -0.062 (inactive); under PHKG2 (UniProt P15735), -0.007 (inactive).
For the target POLR2D (UniProt O15514), the log2 fold change was -0.005 (inactive).
Take PRKAB1 (UniProt Q9Y478): the log2 fold change was 0.026 (inactive).
On the same count and under the same terms, under PRKAA1 isoform 2 (UniProt Q13131) stands 0.001 (inactive); under PSMC4 (UniProt P43686), 0.013 (inactive); under PRKAR1A (UniProt P10644), -0.051 (inactive).
Still for that read-out and setting: with PIK3R1 (UniProt P27986) the figure was 0.001 (inactive); with PHAX (UniProt Q9H814), 0.013 (inactive); with PIP4P2 (UniProt Q8N4L2), -0.03 (inactive).
As to PLBD1 (UniProt Q6P4A8), the log2 fold change was -0.023 (inactive).
The same measure, in the same setting: under PSMC1 (UniProt P62191) stands 0.033 (inactive); under PDE12 (UniProt Q6L8Q7), 0.006 (inactive); under PARN (UniProt O95453), -0.004 (inactive).

Compound in a further experiment: CC1=CC=C(C=C1)SC2=C3C=C(SC3=CN=C2)C(=O)N
The experiment is described as above. Put shortly: as §1
PSMC2 (UniProt P35998): the log2 fold change was -0.012 (inactive).
The same measure, in the same setting: under PSMB6 (UniProt P28072) stands -0.036 (inactive).
As for PRKD2 isoform 3 (UniProt Q9BZL6), the log2 fold change was 0.117 (inactive).
Still for that read-out and setting: with QKI (UniProt Q96PU8) the figure was 0.019 (inactive); with PKN1 isoform 2 (UniProt Q16512), 0.019 (inactive); with PRPF38B (UniProt Q5VTL8), -0.012 (inactive).
PTPN12 (UniProt Q05209): the log2 fold change is -0.037 (inactive).
Same read-out and setting: with PDCD6 (UniProt O75340) the figure was -0.001 (inactive); with PPOX (UniProt P50336), 0.043 (inactive).
The same measure, in the same setting: under POP1 (UniProt Q99575) stands 0.004 (inactive); under PIKFYVE (UniProt Q9Y2I7), 0.005 (inactive); under PPP1R35 (UniProt Q8TAP8), 0.025 (inactive).
As to PSMB4 (UniProt P28070), the log2 fold change was -0.075 (inactive).
On to PLIN2 (UniProt Q99541), for which the log2 fold change is 0.109 (inactive).
As to PCNT (UniProt O95613), the log2 fold change is -0.117 (inactive).
PSMD13 (UniProt Q9UNM6): the log2 fold change is -0.068 (inactive).
Same read-out and setting: under PEA15 isoform 2 (UniProt Q15121) stands 0.042 (inactive).
On the same count and under the same terms, under PARG (UniProt Q86W56) stands -0.008 (inactive).
Same read-out and setting: with PDLIM7 (UniProt Q9NR12) the figure was -0.002 (inactive); with PEX13 (UniProt Q92968), 0.033 (inactive).
For the target PRKCD (UniProt Q05655), the log2 fold change is -0.012 (inactive).
On the same count and under the same terms, under PSMC5 (UniProt P62195) stands -0.029 (inactive).
Still for that read-out and setting: under PCBP1 (UniProt Q15365) stands 0.112 (inactive); under POLR3B (UniProt Q9NW08), -0.008 (inactive); under PHKG2 (UniProt P15735), -0.083 (inactive).
On the same count and under the same terms, under POLR2D (UniProt O15514) stands 0.002 (inactive); under PRKAB1 (UniProt Q9Y478), 0.022 (inactive).
On to PRKAA1 isoform 2 (UniProt Q13131), for which the log2 fold change is -0.001 (inactive).
Same read-out and setting: with PSMC4 (UniProt P43686) the figure was -0.049 (inactive).
The same measure, in the same setting: under PRKAR1A (UniProt P10644) stands 0.059 (inactive); under PIK3R1 (UniProt P27986), -0.019 (inactive); under PHAX (UniProt Q9H814), 0.022 (inactive).
Take PIP4P2 (UniProt Q8N4L2): the log2 fold change is -0.006 (inactive).
Turning to PLBD1 (UniProt Q6P4A8), the log2 fold change is 0.032 (inactive).
Same read-out and setting: under PSMC1 (UniProt P62191) stands -0.038 (inactive); under PDE12 (UniProt Q6L8Q7), 0.024 (inactive); under PARN (UniProt O95453), 0.004 (inactive).
